Screens as filed in PubChem.
This is a sample that favours compounds with a hit; in the whole collection about 19% have one here.
IL1B secr inh = inhibitors of inflammasome signaling (IL-1 beta secretion) | activity change, % at 57.5 µM | actives 4.7% (n = 360,000) | THP-1 LPS/ATP IL-1B secretion, AlphaLISA, 16 h; stronger effect = lower value; in the data active = activity change below about -50%; inconclusive = mostly about -30% to -49%
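THP-1 cells pretreated 1 hr with compounds (up to 57.5 uM final), then stimulated with LPS (250 ng/mL final) plus ATP (1.25 mM final); secreted IL-1B measured by AlphaLISA after 16 hr, decreased signal indicating inhibition.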
DT40 TDP1 CPT = growth inhibition of DT40 Tdp1-/-;hTDP1 cells with camptothecin (screen for TDP1 inhibitors); chicken DT40 Tdp1-/-;hTDP1 cells + 20 nM CPT, ATP luminescence, 48 h; Potency, µM (titrated, usually from 46.2 µM), for the others: at the highest dose activity change, negative = growth inhibition, hits mostly inhibitors; actives 12% (n = 420,000); AID 686979; note: potency is the fitted concentration of half-maximal effect; nearly all actives have a fitted effect of over 55% in size
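Chicken DT40 Tdp1-/- cells complemented with human TDP1, 400 cells/well, exposed to compounds plus 20 nM camptothecin for at least 48 h at 37 C; viability read as ATP content by CellTiter-Glo luminescence.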
TDP1 cell noCPT = qHTS for Inhibitors of human tyrosyl-DNA phosphodiesterase 1 (TDP1): qHTS in cells in absence of CPT; DT40 Tdp1-/- hTDP1 cells, no CPT, ATP luminescence, 48 h; Potency, µM (doses to about 46.2 µM), inactives show at the top dose activity change, negative = growth inhibition, usual class: inhibitors; actives 15% (n = 420,000); AID 686978, 2013; note: potency is the fitted concentration of half-maximal effect; nearly all actives have a fitted effect of over 55% in size
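Camptothecin absent (DMSO only). Human TDP1-complemented DT40 knockout cells, 400 cells/well, 37 °C for minimum 48 hr; ATP measured via CellTiter-Glo, 30 min dark incubation, luminescence.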
ELG1 repair inh = ELG1-dependent DNA repair inhibition; HEK293T ELG1-luciferase reporter, luminescence, 16 h; DNA damage induced by 5-fluorouridine; Potency, µM (doses to about 46.1 µM), inactives show at the highest dose activity change, negative = inhibition, actives largely listed as inhibitors; actives 2.3% (n = 330,000); AID 504467; note: potency is the fitted concentration of half-maximal effect; nearly all actives have a fitted effect of over 55% in size
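Quantitative HTS, concentration-response format. 2,000 cells/well co-treated with 5-fluorouridine and compound, 16 hr in 5% CO2 at 37 °C; ONE-Glo luminescence read after 30 min.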
HT1080-NT tox = kills 2HG-producing HT-1080-NT fibrosarcoma cells; HT-1080-NT fibrosarcoma viability, CellTiter-Glo ATP luminescence, 48 h; Potency, µM (top dose mostly 46.1 µM), inactives show top-dose activity, negative = less viability, actives largely listed as cytotoxic; actives 1.6% (n = 360,000);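 note: NT is the 2HG producing partner of a matched IDH1 knockdown line; potency is the fitted concentration of half-maximal effect; 0% = DMSO-treated cells and -100% = media-only wells without cells; nearly all actives have a fitted effect of over 55% in size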
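Read-out is CellTiter-Glo luminescence after 10 minutes at room temperature, following 48 hours' compound treatment of HT-1080-NT cells (750 cells/well, RPMI, 5% FBS, 37 degrees C).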
HT1080 IDH1KD tx = kills HT-1080 cells with IDH1 knockdown; HT-1080 IDH1 knockdown viability, ATP luminescence, 48 h; Potency, µM (series often up to 46.1 µM), inactives show at the top dose activity, negative = toxicity, actives largely listed as cytotoxic; actives 2% (n = 360,000); AID 686971;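 note: potency is the fitted concentration of half-maximal effect; 0% = DMSO wells and -100% = cell-free medium wells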
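IDH1KD HT-1080 cells, 750/well, RPMI + 5% FBS; compound pinned after 2 h settling; 48 h, 37 °C; CellTiter-Glo luminescence; % activity normalised to DMSO and no-cell wells; curves fitted, classed by r2 and efficacy.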
An asterisk follows results filed as active; ? = inconclusive; / = not tested or not shown. Unless noted, calls come from the whole dose curve; as a rule, active = well fitted curve in the direction sought with a large enough effect; inconclusive = small, poorly fitted or top-dose-only effect, or another doubt; inactive = no such curve, though single readings can be large; an effect the other way counts as inactive or inconclusive. Unless noted, % is set by controls: 0 for no effect and ±100 for the full control effect.

SMILES	IL1B secr inh	DT40 TDP1 CPT	TDP1 cell noCPT	ELG1 repair inh	HT1080-NT tox	HT1080 IDH1KD tx
COc1ccc(N2CCN(C(=O)CCc3c(C)nn(-c4ccc(N5CCCC5)nn4)c3C)CC2)cc1	/	-24%	-23%	/	/	/
CCC(CC)C(=O)N1CC(=O)Nc2ccc(F)cc2C1c1ccccc1 (stereo not given)	14	6%	?	?	-1%	8%
Cc1ccccc1OCC(O)CN1CCN(CC(O)COc2ccccc2C)C(C)C1 (stereo not given)	-63*	?	16µM*	-16%	26µM*	?
CCOC(=O)c1c(NC(=O)CN2CCOCC2)sc2c1CCCC2	7	?	21µM*	-24%	-1%	-3%
COc1cccc(-c2sc3ccc(OC)cc3c2C#CC(C)(C)O)c1	-88*	23µM*	18µM*	?	-19%	-24%
CC(C)(C)NCC(O)c1ccc(O)c(CO)n1 (stereo not given)	/	3%	-4%	/	/	/
CCON1C(=O)C(C)(C)N(OCC)C(=O)C1(C)C	22	?	12µM*	2%	18%	8%
CCN(CC(=O)Nc1ccccc1C(F)(F)F)C(=O)c1ccc(-n2nc(C)c(CCC(=O)OC)c2C)cc1	21	?	21µM*	/	0%	1%
O=C(N/N=C/c1cn(-c2ccccc2)nc1-c1cccs1)c1ccccc1F	-12	16µM*	-120%	?	-26%	?
Cc1ccc(-c2ccc(C(=O)Nc3ccccc3)o2)c2ccccc12	-10	?	?	0%	-6%	-12%
COCCC1CCCCN1C(=O)c1ccc2nc(Cc3ccccc3F)oc2c1 (stereo not given)	-15	?	?	?	4%	-3%
Cc1cccc(N2CCN(C(=O)Cn3sc4nc(C)cc(C)c4c3=O)CC2C)c1 (stereo not given)	?	3.7µM*	4.6µM*	0%	-18%	?
Cc1cc(C)c(S(=O)(=O)NC2CC(C)(C)NC(C)(C)C2)cc1Br	-15	?	?	1%	-13%	-24%
Cc1ccccc1OCc1nnc(SCC(=O)Nc2ccc3nc(SCC(=O)Nc4ccccc4)sc3c2)n1C	27	?	15µM*	?	-15%	?
Cc1nn(C)c(C)c1N1C(=O)c2cccc3c(Br)ccc(c23)C1=O	-96*	18µM*	21µM*	?	23µM*	?
CCN(CC)S(=O)(=O)c1cccc(C(=O)NCCc2ccccc2)c1	22	?	?	/	-13%	-16%
COC(=O)CN1C(=O)COc2ccc(S(=O)(=O)N3CCCCC3)cc21	-15	-4%	-18%	/	-1%	0%
O=C(c1ccc(Br)cc1)N(Cc1ccco1)c1ccccn1	/	0%	?	/	/	/
COc1ccc2c(c1)OC[C@H]1[C@@H]2N2C(=O)[C@@H](C)NC(=O)[C@@]2(C)[C@H]1c1ccccc1	17	8%	-16%	?	4%	1%
COc1ccccc1C(=O)Nc1ccccc1N1CCN(C(=O)c2ccc(Cl)cc2)CC1	-13	15µM*	16µM*	15µM*	-10%	-38%
CCCCC[C@H](C)N1C[C@@H](COCc2ccccc2)Oc2cc(N3CCC[C@H]3COC)ccc2S1(=O)=O	0	?	18µM*	/	-3%	-15%
CCC1CCCCN1c1nc(-c2ccncc2)nc2ccccc12 (stereo not given)	-7	29µM*	?	?	18µM*	?
COc1ccccc1C(=O)N1CCCC(c2nc(-c3cc(OC)c(OC)c(OC)c3)no2)C1 (stereo not given)	7	-18%	?	7.3µM*	6%	18%
O=C(CN1CCOCC1)N/N=C/C(Br)=C\c1ccccc1	?	12µM*	10µM*	?	-18%	-1%
